In PubChem BioAssay (NCI):
The panel holds about 83,000 compounds, 20% with a hit somewhere; the sample as a whole holds those more often.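 Assay: single dose, 48 h. Readout: percent growth (0 = no net growth; negative = cell death). Active: <10.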 The source made the active and inactive calls.

Columns and labels:
Assay in all cases: NCI-60 one-dose screen, 48 h (100 = growth as untreated, 0 = no growth, -100 = all killed)
Details in all cases: 10 µM
SR leukemia = test system: SR leukemia
RPMI-8226 leukemia = test system: RPMI-8226 leukemia
OVCAR-8 ovarian = test system: OVCAR-8 ovarian
OVCAR-5 ovarian = test system: OVCAR-5 ovarian
OVCAR-4 ovarian = test system: OVCAR-4 ovarian
SK-OV-3 ovarian = test system: SK-OV-3 ovarian
IGROV1 ovarian = test system: IGROV1 ovarian
OVCAR-3 ovarian = test system: OVCAR-3 ovarian
HS 578T breast = test system: HS 578T breast
NCI/ADR-RES ovarian = test system: NCI/ADR-RES ovarian

Measured: growth

CC(=O)OCC(COC(C)=O)(COC(C)=O)COC(C)=O
inactive: SR leukemia 86.6% | RPMI-8226 leukemia 97.6% | OVCAR-8 ovarian 103% | OVCAR-5 ovarian 102% | OVCAR-4 ovarian 112% | SK-OV-3 ovarian 99.6% | IGROV1 ovarian 104% | OVCAR-3 ovarian 103% | HS 578T breast 101% | NCI/ADR-RES ovarian 106%

C[C@@H]1C(=O)N(C[C@H](Cc2ccccc2)NC(=O)OCc2ccccc2)[C@]1(Cc1ccccc1)C(=O)OCc1ccccc1
inactive: SR leukemia 35.2% | RPMI-8226 leukemia 30.1% | OVCAR-8 ovarian 40.7% | OVCAR-5 ovarian 65.8% | OVCAR-4 ovarian 22.1% | SK-OV-3 ovarian 54.8% | IGROV1 ovarian 69.5% | OVCAR-3 ovarian 61.3% | HS 578T breast 78.8% | NCI/ADR-RES ovarian 27%

Cn1c(=O)c2[nH]c(C(O)c3ccc(Cl)cc3)nc2n(C)c1=O (stereo not given)
inactive: SR leukemia 104% | RPMI-8226 leukemia 90.6% | OVCAR-8 ovarian 97.8% | OVCAR-5 ovarian 99.6% | OVCAR-4 ovarian 91.3% | SK-OV-3 ovarian 101% | IGROV1 ovarian 111% | OVCAR-3 ovarian 109% | HS 578T breast 87.9% | NCI/ADR-RES ovarian 97.9%

CCC(OC(=O)CC(C)C)c1ccccc1 (stereo not given)
inactive: SR leukemia 101% | RPMI-8226 leukemia 105% | OVCAR-8 ovarian 93.4% | OVCAR-5 ovarian 104% | OVCAR-4 ovarian 112% | SK-OV-3 ovarian 102% | IGROV1 ovarian 111% | OVCAR-3 ovarian 107% | HS 578T breast 104% | NCI/ADR-RES ovarian 98.8%

NCCNc1ccc2cc(-c3nc4ccccc4[nH]3)c(=O)oc2c1
inactive: SR leukemia 86.2% | RPMI-8226 leukemia 95.7% | OVCAR-8 ovarian 98.2% | OVCAR-5 ovarian 101% | OVCAR-4 ovarian 86.1% | SK-OV-3 ovarian 104% | IGROV1 ovarian 99.8% | OVCAR-3 ovarian 98.7% | HS 578T breast 91.6% | NCI/ADR-RES ovarian 95.1%

CCOC(=S)Sc1ccc([N+](=O)[O-])cc1[N+](=O)[O-]
inactive: SR leukemia 18.3% | RPMI-8226 leukemia 11.9% | OVCAR-8 ovarian 93.3% | OVCAR-5 ovarian 99.2% | OVCAR-4 ovarian 113% | SK-OV-3 ovarian 97.1% | IGROV1 ovarian 99.2% | OVCAR-3 ovarian 62.2% | HS 578T breast 98% | NCI/ADR-RES ovarian 102%

CC(C)OCc1cc(CN2CCN(c3cccc(Cl)c3)CC2)c(O)c2ncccc12
inactive: OVCAR-5 ovarian 38.3% | OVCAR-4 ovarian 15.7% | SK-OV-3 ovarian 13.7%
active: SR leukemia -30.6% | RPMI-8226 leukemia -25% | OVCAR-8 ovarian -15.2% | IGROV1 ovarian 8.86% | OVCAR-3 ovarian 2.88% | HS 578T breast -0.795% | NCI/ADR-RES ovarian -27.3%

O=C(Nc1ccc(OS(=O)(=O)Cc2ccccc2)cc1)C12CC3CC(CC(C3)C1)C2
inactive: SR leukemia 30.3% | RPMI-8226 leukemia 35% | OVCAR-8 ovarian 91.4% | OVCAR-5 ovarian 104% | OVCAR-4 ovarian 78.7% | SK-OV-3 ovarian 87.3% | IGROV1 ovarian 97.8% | OVCAR-3 ovarian 80.2% | HS 578T breast 98.7% | NCI/ADR-RES ovarian 84.4%

CC(C)C(C)C(N)C(=O)O (stereo not given)
inactive: SR leukemia 93.7% | RPMI-8226 leukemia 99.6% | OVCAR-8 ovarian 105% | OVCAR-5 ovarian 114% | OVCAR-4 ovarian 115% | SK-OV-3 ovarian 96% | IGROV1 ovarian 101% | OVCAR-3 ovarian 111% | HS 578T breast 117% | NCI/ADR-RES ovarian 107%
